This is an account of results in PubChem BioAssay AID1076 (NMMLSC, 2008).

Calls of active or inactive are those of the source.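 The calls were made as follows: active = cell event count below 40, meaning activity score above 60 where score is 100 minus count; inactive = the rest.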

One assay is described as follows: cytotoxicity in LNCaP prostate cells – cell-based, cell event count, single point, cytotoxicity control for prostate differentiation activator project, confirmation (AID 1076).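 Also: counts scatter-gated live cells after medium removal discards detached dead cells.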 The settings on record: LNCaP cell loss, flow cytometry event count, 4 d; at 100 µM; stronger effect = lower value.
`Cc1sc(CO)c(Sc2ccccc2)c1C(=O)O`: the cell event count is 324 (inactive). Same read-out and setting: next, `Cc1ccc(OCC(O)Cn2c(=N)n(CCN3CCCCC3)c3ccccc32)cc1` (stereo not given): 13 (inactive); `CCN(CC)CCCNc1oc(-c2cccc(Cl)c2)nc1C#N`: 32 (inactive). On the same count and under the same terms, next, `O=C(CSc1c[nH]c2ccccc12)N1CCOCC1`: 297 (inactive); `CN1CCN(c2oc(COc3ccc(-c4ccccc4)cc3)nc2C#N)CC1`: 5 (inactive). The same measure, in the same setting: under `COc1ccc(Cl)cc1N1CCN(CCNC(=O)Nc2ccccc2C)CC1` stands 6 (inactive); under `CCCc1cc(-c2n[nH]c(C)c2-c2ccc(C(=O)OCC)o2)c(O)cc1O`, 7 (active).

As for `CCN1CCN(CCNC(=O)C2CCCN(Cc3nc(-c4cccc(Cl)c4)oc3C)C2)CC1` (stereo not given), the cell event count was 14 (inactive). On the same count and under the same terms, under `O=C(Cc1ccc(-n2cccc2)cc1)NCc1cccs1` stands 160 (inactive). Still for that read-out and setting: under `CCOC(=O)c1c(C)[nH]c(C(=O)COC(=O)C2CC2C)c1C` (stereo not given) stands 37 (inactive); under `Cc1ccc(C)c2[nH]c(=O)c(CN(CCN3CCCC3)C(=O)Nc3cccc(Cl)c3)cc12`, 5 (inactive); under `Cc1ccc2c(c1)c1c(n2CC(O)Cn2c(C)nc3ccccc32)/C(=N\O)CCC1` (stereo not given), 16 (inactive).

For the compound `CCOC(=O)c1c(-c2ccc(C)o2)csc1NC(=O)CN1CCN(CC)CC1`, the cell event count is 27 (inactive).

For the compound `COCCCN(C(=O)Nc1ccccc1)C(C)c1ccncc1` (stereo not given), the cell event count was 238 (inactive). The same measure, in the same setting: next, `COc1ccc(-c2ccc(-c3nnn(CC(C)=O)n3)cc2)cc1`: 145 (inactive). Take `Cc1ccccc1CN1CCN(CC(=O)NCCCN2CCN(c3ccc(F)cc3)CC2)C1=O`: the cell event count was 241 (inactive). Still for that read-out and setting: next, `O=C(NCCCN1CCN(c2cccc(Cl)c2)CC1)c1cccc(N2CCCC2=O)c1`: 222 (inactive); `O=C(CSc1nc2c(c(=O)n1-c1ccc(F)cc1)SCC2)NCC1CCCO1` (stereo not given): 207 (inactive); `Cc1cccc(-c2nsc(SCC(=O)Nc3nccs3)n2)c1`: 144 (inactive).

On to `CCOc1ccccc1NC(=O)CCC(=O)O`, for which the cell event count is 239 (inactive).

In the case of `CCN1CCCC1CNC(=O)C1CCN(Cc2nc(-c3cccc(Br)c3)oc2C)CC1` (stereo not given), the cell event count is 16 (inactive).

On to `CC(=O)Nc1cc(C(=O)N2CCOCC2)ccc1S(=O)(=O)c1ccc(C)cc1`, for which the cell event count was 272 (inactive).

Still in this assay, the particulars now being: LNCaP cell loss, flow cytometry event count, 4 d; event count; at 10 µM; stronger effect = lower value.
`Cc1oc(-c2ccc(Cl)cc2)nc1CN1CCCC(C(=O)NCc2ccccn2)C1` (stereo not given): the cell event count amounted to 168. Still for that read-out and setting: next, `CCn1c(=O)cc(SCC(=O)NCCN2CCN(Cc3ccccc3)CC2)c2ccccc21`: 356; `CCOC(=O)C1CCCN(C(=O)Cn2cccc2C(=O)c2ccccc2)C1` (stereo not given): 166. `COc1ccc(-c2noc(-c3cc(Cl)ccc3Cl)n2)cc1OC` had a cell event count of 110. Same read-out and setting: next, `CCOc1ccc2ccccc2c1C(=O)N1CCN(c2ccccc2)CC1`: 79.5; `Cc1ccc2[nH]c(=O)c3cc(C(=O)N(C)Cc4ccco4)sc3c2c1`: 456.

In turn, `O=C(NCC1CCCO1)C1CC(c2ccc(Cl)c(Cl)c2)=NO1` (stereo not given) returned a cell event count of 79.

For the compound `O=C(Cc1coc(-c2ccc(F)cc2)n1)N1CCOCC1`, the cell event count was determined as 71.5. Same read-out and setting: under `N=c1n(CCO)c2ccccc2n1CCOc1ccc(Cl)cc1Cl` stands 272; under `CCn1c(=N)n(CC(O)COc2cccc(C)c2)c2ccccc21` (stereo not given), 50.5. For the compound `O=C(NCCCN1CCN(c2cccc(Cl)c2)CC1)C1CCC(=O)N1Cc1ccccc1Cl` (stereo not given), the cell event count was 239. Same read-out and setting: under `CCCS(=O)(=O)N1CCCC(C(=O)NCCCN2CCN(c3cccc(Cl)c3)CC2)C1` (stereo not given) stands 114.

`COc1ccccc1N1CCN(C(=O)CCn2c(=O)[nH]c3ccsc3c2=O)CC1` yielded a cell event count of 224. The same measure, in the same setting: under `Cc1oc(-c2cccc(Cl)c2)nc1CN1CCC(C(=O)NCc2ccco2)CC1` stands 189; under `Cc1noc(/C=C/c2ccco2)c1S(=O)(=O)N1CCC(C(=O)N2CCc3ccccc3C2)CC1`, 197; under `CN(C(=O)c1ccccn1)c1nnc(-c2cccnc2)s1`, 240. With `Cc1sc(CO)c(Sc2ccccc2)c1C(=O)O`, the cell event count was 240. The same measure, in the same setting: next, `Cc1ccc(OCC(O)Cn2c(=N)n(CCN3CCCCC3)c3ccccc32)cc1` (stereo not given): 96; `CCN(CC)CCCNc1oc(-c2cccc(Cl)c2)nc1C#N`: 227. Turning to `O=C(CSc1c[nH]c2ccccc12)N1CCOCC1`, the cell event count was found to be 149.

`CN1CCN(c2oc(COc3ccc(-c4ccccc4)cc3)nc2C#N)CC1` returned a cell event count of 174. Same read-out and setting: under `COc1ccc(Cl)cc1N1CCN(CCNC(=O)Nc2ccccc2C)CC1` stands 506. The compound `CCCc1cc(-c2n[nH]c(C)c2-c2ccc(C(=O)OCC)o2)c(O)cc1O` displayed a cell event count of 71. On the same count and under the same terms, next, `CCN1CCN(CCNC(=O)C2CCCN(Cc3nc(-c4cccc(Cl)c4)oc3C)C2)CC1` (stereo not given): 141; `O=C(Cc1ccc(-n2cccc2)cc1)NCc1cccs1`: 133. `CCOC(=O)c1c(C)[nH]c(C(=O)COC(=O)C2CC2C)c1C` (stereo not given): the cell event count was 976. `Cc1ccc(C)c2[nH]c(=O)c(CN(CCN3CCCC3)C(=O)Nc3cccc(Cl)c3)cc12` had a cell event count of 97. On the same count and under the same terms, next, `Cc1ccc2c(c1)c1c(n2CC(O)Cn2c(C)nc3ccccc32)/C(=N\O)CCC1` (stereo not given): 454; `CCOC(=O)c1c(-c2ccc(C)o2)csc1NC(=O)CN1CCN(CC)CC1`: 170.

With `COCCCN(C(=O)Nc1ccccc1)C(C)c1ccncc1` (stereo not given), the cell event count was 387. Turning to `COc1ccc(-c2ccc(-c3nnn(CC(C)=O)n3)cc2)cc1`, the cell event count amounted to 116. On the same count and under the same terms, under `Cc1ccccc1CN1CCN(CC(=O)NCCCN2CCN(c3ccc(F)cc3)CC2)C1=O` stands 195. On the same count and under the same terms, next, `O=C(NCCCN1CCN(c2cccc(Cl)c2)CC1)c1cccc(N2CCCC2=O)c1`: 176. Same read-out and setting: under `O=C(CSc1nc2c(c(=O)n1-c1ccc(F)cc1)SCC2)NCC1CCCO1` (stereo not given) stands 132; under `Cc1cccc(-c2nsc(SCC(=O)Nc3nccs3)n2)c1`, 169.

`CCOc1ccccc1NC(=O)CCC(=O)O` yielded a cell event count of 200.

In turn, `CCN1CCCC1CNC(=O)C1CCN(Cc2nc(-c3cccc(Br)c3)oc2C)CC1` (stereo not given) had a cell event count of 78.

Consider `CC(=O)Nc1cc(C(=O)N2CCOCC2)ccc1S(=O)(=O)c1ccc(C)cc1`, for which the cell event count amounted to 300.
